Screening data (PubChem BioAssay)
Shown are actives, neighbours in structure and some others; about 1.8% of the full set was active somewhere.
Jurkat NFkB inh – inhibitors of the PMA/ionomycin-induced NF-kB reporter in Jurkat cells; PMA/ionomycin-induced NF-kB luciferase reporter, luminescence; inhibition, % at 4 µM; actives 0.53% (n = 330,000); in the data active means inhibition above about 50%
697 NFkB inh – inhibitors of the PMA/ionomycin-induced NF-kB reporter in 697 B cells. 697 B-cell NF-kB luciferase reporter, 16 h. inhibition, % at 4 µM. actives 0.33% (n = 330,000); in the data active means inhibition above about 35%
Gli-Sufu block – blocks Gli-Sufu signaling in a luciferase reporter; AID 588413; inhibition, % at 5 µM; actives 0.74% (n = 340,000); Sufu-KO-LIGHT fibroblasts, Gli luciferase reporter luminescence;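 active means inhibition above about 55%, limit read from the data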
Beta apoptosis – beta cell apoptosis inhibition. AID 435005. protection from apoptosis, % (test concentration not listed). INS-1E cytokine-induced death, ATP luminescence, 48 h; percent of positive-control rescue, neutral wells zero. actives 0.8% (n = 300,000);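 active means Every replicate reaches about 75%, or at least half do and their mean reaches it too, limit read from the data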;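 further: higher means more ATP so stronger rescue from cytokine killing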
Jurkat NFkB conf – lowers PMA/ionomycin-induced NF-kB signal in Jurkat cells | shares compounds with Jurkat NFkB inh | Jurkat NF-kB luciferase, 16 h | inhibition, % at 4 µM | actives 27% (n = 2,700);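 active means inhibition reaching about 45% at 4 µM in either replicate, limit read from the data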
697 NFkB conf – lowers PMA/ionomycin-induced NF-kB signal in 697 B cells | 697 B-cell NF-kB luciferase, 16 h | shares compounds with 697 NFkB inh | inhibition, % at 4 µM | actives 35% (n = 2,000) | AID 449746; in the data active means inhibition mostly above about 28%, no sharp cut-off; inactive means mostly below about 22%
A number is an active result; – = inactive; · = no result given.

SMILES	Jurkat NFkB inh	697 NFkB inh	Gli-Sufu block	Beta apoptosis	Jurkat NFkB conf	697 NFkB conf
Cc1ccc(Nc2nc3ccccc3s2)cc1	–	–	–	–	–	–
COc1cc(C2CC(c3ccccc3)=NN2c2ccccc2)ccc1OCC(=O)O (stereo not drawn)	–	–	–	–	·	·
CCOC(=O)Cc1cc(=O)n2[nH]c(C)c(-c3ccccc3OC)c2n1	–	–	–	–	·	·
COCCNC(=S)Nc1ccc(S(=O)(=O)Nc2cnc3ccccc3n2)cc1	–	–	–	–	·	·
O=C(NC(=S)Nc1ccccn1)c1ccc(-c2ccccc2)cc1	–	–	–	–	–	–
CC1(C)CCc2cc(-c3ccnc(=S)[nH]3)ccc2O1	–	–	–	–	–	–
O=C(Nc1ccc2ccccc2c1)c1ccccc1O	–	–	–	·	·	–
Cc1ccc(-c2csc(NC(=O)C3=COCCO3)n2)cc1	–	–	–	–	·	·
CCc1ccccc1NC(=O)CN(C)C(=O)Cn1cc(C(F)(F)F)cc(Cl)c1=O	–	–	–	–	·	·
COc1ccc(-c2noc(-c3ccccc3F)n2)cc1	–	–	–	–	–	–
COc1ccc2c(c1OC)C(=O)OC2Nc1ccccn1 (stereo not drawn)	–	35	–	–	·	–
O=C(O)c1ccc(Nc2nc3ccccc3nc2NS(=O)(=O)c2cccs2)cc1	–	–	–	–	·	·
Cc1cc(C)cc(NC(=O)c2cc(C)n(Cc3cccs3)c2C)c1	93	–	–	–	97	–
CC1Sc2ccc(S(=O)(=O)N3CCC(C(=O)N(C)Cc4ccco4)CC3)cc2NC1=O (stereo not drawn)	–	–	–	–	·	·
O=C(Nc1ccc(N2CCOCC2)c(Cl)c1)c1cccc(F)c1	–	–	–	–	–	·
Cc1sc2ncnc(NCc3ccco3)c2c1C	–	–	–	–	·	·
O=c1cc(N2CCN(c3ccccc3)CC2)[nH]c(=O)n1C1CCCCC1	–	–	–	–	·	·
C(=N\Nc1nc2ccccc2s1)/c1ccco1	–	–	–	–	–	–
COc1ccc(S(=O)(=O)N2CCCC(C(=O)Nc3ccc(OC)c(OC)c3)C2)cc1 (stereo not drawn)	–	–	–	–	·	·
COc1ccc(/C=N\NC(=O)COc2ccccc2Cl)cc1Cn1nc(C)cc1C	–	–	–	–	·	·
CCN(Cc1ccccc1)c1ccc(/C=C(\C#N)c2ccccn2)cc1	–	–	–	–	–	–
COc1ccc2oc(C(=O)Nc3nccs3)c(C)c2c1	–	–	–	–	–	–
CCn1c(SCC(=O)Nc2ccc(-c3nc4ccc(C)cc4s3)cc2)nnc1-c1ccccc1	–	–	·	–	·	–
CCC1C(=O)N=C(SCC(=O)Nc2ccc(C(=O)OC)cc2)NC1=O (stereo not drawn)	–	–	–	–	·	·
Cc1cc2sc3ccc(C#CC4(O)CCCCC4)cc3c(=O)c2cc1C	83	88	·	–	97	75
SMILES	Jurkat NFkB inh	697 NFkB inh	Gli-Sufu block	Beta apoptosis	Jurkat NFkB conf	697 NFkB conf
O=C(CCN1C(=O)c2ccccc2S1(=O)=O)Nc1cc(Cl)ccc1Cl	–	–	–	·	·	·
Oc1ccc(/C=C/c2ccc3ccccc3n2)cc1	–	–	–	–	·	·
COc1cc(-c2nc(C(=O)NCC3CCCO3)cc3c2[nH]c2ccccc23)cc(OC)c1OC (stereo not drawn)	–	36	–	–	·	40
Cc1ccc(C(=O)NC(=S)Nc2ccc(NC(=O)c3cccc(Cl)c3)cc2)cc1	–	–	–	–	·	–
COc1ccccc1NC(=O)c1[nH]c(C)c(C(C)=O)c1C	–	–	–	–	·	·
CC(C)n1cc(/C=N/Nc2ccc(C(=O)O)cc2)c2ccccc21	–	–	–	–	·	–
O=C1N/C(=C\c2ccccc2)c2ccccc21	–	–	–	–	·	·
N#C/C(=C\c1ccc(N2CCOCC2)cc1)c1ccccc1	–	–	–	–	–	–
CCOC(=O)c1ccc(COC(=O)CNC(=O)CNC(=O)Cc2ccccc2)cc1	–	–	–	–	·	·
Cn1cc(/C=C(\C(=O)O)C(C(=O)O)=C2CCCCC2)c2ccccc21	–	–	–	–	·	·
COc1ccc(S(=O)(=O)N2CCN(C(=S)NCCc3ccccc3)CC2)cc1	–	–	–	–	·	·
Cc1ccc(NC(=O)c2ccc3c(c2)OCO3)cc1Cl	–	–	–	–	–	–
CC(=O)Nc1sc2c(c1C#N)CCCC2	–	–	–	–	·	·
O=C1N(c2ccccc2)CCN1c1ccccc1	–	–	–	–	–	–
Cc1cc(Cl)c(S(=O)(=O)N2CCN(c3ccc(F)cc3)CC2)cc1OCC(=O)NC1CCCCC1	65	98	58	103	75	92
N#Cc1cn(OCc2ccccc2)c(=O)[nH]c1=O	–	–	–	–	·	·
CCOc1ccc(NC(=O)Nc2cccc(C(=O)O)c2)cc1	82	81	–	–	80	77
CCC1(C)Cc2c(sc(NC(=S)NC(=O)c3ccccc3)c2C#N)CO1 (stereo not drawn)	–	–	–	–	·	·
Oc1cccc(/C=C/c2ccc3cccc(O)c3n2)c1	–	–	–	–	–	–
Cc1sc2nc(CSc3ccccc3)nc(NCCN(C)C)c2c1C	–	–	–	·	·	·
C=C1C(=O)C=C2CN(C(=O)c3ccccc3)[C@@](Cc3ccc(F)cc3)(C(=O)OC)[C@@H]12	83	–	62	113	76	–
COc1ccc2nc(NC(=O)c3ccc4ncsc4c3)sc2c1	–	–	–	–	–	·
Cc1ccc(NC(CC(=O)c2ccccc2)C(=O)O)cc1Cl (stereo not drawn)	–	–	–	–	–	–
CC(C)NC(=O)NC(=O)COC(=O)CCCSc1nc2ccccc2s1	–	–	–	–	·	·
CCOC(=O)c1sc(NC(=O)Nc2ccccc2Cl)cc1C	–	–	–	–	–	–
SMILES	Jurkat NFkB inh	697 NFkB inh	Gli-Sufu block	Beta apoptosis	Jurkat NFkB conf	697 NFkB conf
CC1CN(S(=O)(=O)c2cccc(C(=O)OCC(=O)Nc3ccc4c(c3)OCO4)c2)CC(C)O1 (stereo not drawn)	–	–	–	·	·	·
COc1ccccc1C(=O)N(CCC1CCCN1C)c1nc2ccccc2s1 (stereo not drawn)	–	–	–	–	–	–
Cc1ccc(-c2cn(-c3ccccc3)c(=S)[nH]2)cc1C	–	–	–	–	–	–
CC1(C)CC2CC(C)(CN2S(=O)(=O)c2ccc(C(=O)Nc3cc(S(=O)(=O)N4CCOCC4)ccc3Cl)cc2)C1 (stereo not drawn)	–	–	–	–	·	·
O=C(NCc1ccccc1)C1=C[C@H](C2CCCCC2)C[C@H](OCc2ccc(CO)cc2)O1	–	–	–	–	·	–
COc1ccc(CCNc2ncnc3sc(C)cc23)cc1OC	61	68	69	107	73	83
O=C(NCCc1nc2ccccc2[nH]1)c1ccc(Cl)c([N+](=O)[O-])c1	–	–	–	–	·	·
Cc1ccc[n+](CC(=O)/C=C2\N(C)c3ccccc3C2(C)C)c1	55	48	–	–	–	–
Cc1ccccc1-c1nnc(-c2ccccc2)o1	–	–	–	–	·	·
O=C(Nc1ccc(Cl)cc1)Nc1cccc(C(=O)O)c1	76	53	–	–	–	32
COc1ccccc1-c1nc(-c2cccc(C)c2)no1	–	–	–	–	–	–
O=c1c2ccccc2oc2ccc(-c3ccc4cc[nH]c4c3)cc12	–	–	–	–	·	–
Nc1ccc2nc(SCc3cccc(F)c3)sc2c1	–	–	–	·	·	·
